Experimental data published in PubChem BioAssay (EPA / NIEHS).
The source made the active and inactive calls. How the source made its calls: active means hit-call score of the fitted dose curve at least 0.9, where 1 is the maximum; inactive means score below 0.9.

Read-out: TIMP1, TIMP1 (gene 7076)
Test: LTEA_HepaRG_TIMP1: Life Technologies and Expression Analysis (LTEA) Assay for TIMP1 using HepaRG (AID 2283534);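 on outcome: TaqMan qRT-PCR signal normalized to ACTB GAPDH and POLR2A housekeeping genes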
Details: mRNA level, 48 h; actives raise or lower the signal
Description: LTEA_HepaRG is a cell based, multiplexed-readout assay that uses HepaRG, a human liver cell line, with measurements taken at 48 hours after chemical dosing on a 96-well plate.LTEA_HepaRG_TIMP1 is one of 102 assay component(s) measured in the LTEA HepaRG cell culture assay. It is a marker of Cell proliferation, survival, death.Data from the assay component LTEA_HepaRG_TIMP1 was analyzed into 1 endpoint. This assay endpoint, LTEA_HepaRG_TIMP1, was analyzed with bidirectional fitting relative to DMSO as the negative control and baseline of activity. Using a type of inducible reporter, measures of mRNA induction for gain or loss-of-signal activity can be used to understand regulation of transcription factor activity. To generalize the intended target to other relatable targets, this assay endpoint is annotated to the protease inhibitor intended target family, where the subfamily is metalloproteinase inhibitor.
A total of 1060 chemcials from the ToxCast library were tested in eight-point concentration-response experiments. Cell culture and cytotoxicity assays were conducted at Thermo Fisher Scientific's Custom Services facility (Madison, WI). A single lot of human HepaRG cells (Thermo Fisher Scientific, Frederick, MD) was used for the cell culture experiments. 96-well format collagen type I coated plates of human HepaRG cells were prepared using established methods. Briefly, cryopreserved HepaRG cells were thawed, plated at a density of approximately 100,000 cells/well in HepaRG Thaw, Plate, and General Purpose media (HPRG770, Thermo Fisher Scientific), and incubated for 48 hours. 0.5% DMSO was selected as vehicle control to balance the requisite need of DMSO in HepaRG cultures to maintain differentiation (for example, baseline metabolism, proportions of hepatocytes vs. cholangiocytes), while enabling further hepatic receptor pathway activation (for example, PXR and CAR) in response to chemical exposure. 48 hours after plating, the culture medium was replaced with HepaRG Serum-Free Incudtion Media. Cells were exposed to each test chemical in duplicate and maintained in CO2 incubators for another 48 hours. Chemical plates were thawed to room temperature and 200x concentrations of treatment groups were prepared. 8-point conentration-reponse curves were made with the highest exposure at 100 uM, followed by half-log dilutions, all in 0.5% DMSO. Each test plate contained variouse controls, induction positive controls (1mM phenobarbital), cytotoxicity positive controls ([…] aflatoxin B1), vehicle controls (0.5% DMSO), and total lysis controls (0.5% DMSO). Cell morphology images were taken using an Essen IncuCyte FLR automated microscope, with six 96-well plates imaged in about 24 minutes. Images were captured and exported and JPEG files. Spent culture media was transfered to black-well plates for the LDH assay, and remaining media was sorted at -80 C for later use. Cells were treated with RLT buffer and frozen until shipped for gene expression analysis. Total RNA was isolated from the cell suspension in 75 uL of Buffer RLT (Qiagen, Germantown, MD 20874) by Quintiles/Expression Analysis (Durham, NC) using a custom isolation procedure. Total RNA from each plate well was transferred to a preamplification plate. Fluidigm's 96.96 Dynamic ArrayTM (Fluidigm, Amsterdam, the Netherlands) technology was used for gene expression analyses by quantitative reverse transcription polymerase chain reaction (qRT-PCR, performed by Quintiles/Expression Analysis, Durham, NC)89. Standard TaqManTM Assays (Applied Biosystems/ThermoFisher Scientific, Foster City, CA) were used to assess the expression of 93 genes selected based on their selectivity and sensitivity to important hepatic receptors known to be modulated by environmental chemicals; importance in human hepatocyte functionality; and hepatotoxicity. […]

| SMILES | outcome | AC50 |
| --- | --- | --- |
| N#Cc1c(Cl)cccc1Cl | inactive | – |
| Cc1c(COC(=O)[C@@H]2[C@H](/C=C(\Cl)C(F)(F)F)C2(C)C)cccc1-c1ccccc1 | inactive | – |
| CC(C)C1(C)N=C(c2ncccc2C(=O)O)NC1=O (stereo not given) | inactive | – |
| CO/N=C(/C1=NOCCO1)c1ccccc1Oc1ncnc(Oc2ccccc2Cl)c1F | – | 50 µM (active) |
| N#CN=C1SCCN1Cc1ccc(Cl)nc1 | inactive | – |
| COC(=O)c1c(C(F)F)nc(C(F)(F)F)c(C2=NCCS2)c1CC(C)C | inactive | – |
| Nc1cnn(-c2ccccc2)c(=O)c1Cl | inactive | – |
| OC(c1ccc(Cl)cc1)(c1ccc(Cl)cc1)C(Cl)(Cl)Cl | inactive | – |
| CCC(C)n1c(=O)[nH]c(C)c(Br)c1=O (stereo not given) | inactive | – |
| C=C(C)CN(CC)c1c([N+](=O)[O-])cc(C(F)(F)F)cc1[N+](=O)[O-] | inactive | – |
| CC(C)(C)C(=O)C(Oc1ccc(Cl)cc1)n1cncn1 (stereo not given) | inactive | – |
| CC(C)N1C(=O)N(c2ccccc2)CSC1=NC(C)(C)C | inactive | – |
| CS(=O)(=O)c1ccc(C(=O)C2C(=O)CCCC2=O)c([N+](=O)[O-])c1 | inactive | – |
| CC1(C)C(C=C(Cl)Cl)C1C(=O)OC(C#N)c1cccc(Oc2ccccc2)c1 (stereo not given) | inactive | – |
| CCOc1nc(C(Cl)(Cl)Cl)ns1 | inactive | – |
| CCCCC(C#N)(Cn1cncn1)c1ccc(Cl)cc1 (stereo not given) | inactive | – |
| COC(=O)NC(=S)Nc1ccccc1NC(=S)NC(=O)OC | inactive | – |
| CC(C)=CC1C(C(=O)OCc2coc(Cc3ccccc3)c2)C1(C)C (stereo not given) | inactive | – |
| O=C(Nc1ccccc1-c1ccc(Cl)cc1)c1cccnc1Cl | inactive | – |
| CN/C(=N\[N+](=O)[O-])NCc1cnc(Cl)s1 | inactive | – |

| SMILES | outcome | AC50 |
| --- | --- | --- |
| COc1cc(Cl)c(OC)cc1Cl | inactive | – |
| CCOC(=O)C(C)OC(=O)c1cc(Oc2ccc(C(F)(F)F)cc2Cl)ccc1[N+](=O)[O-] (stereo not given) | inactive | – |
| C=CCOC(=O)C(C)(C)OC(=O)c1cc(-n2c(=O)cc(C(F)(F)F)n(C)c2=O)ccc1Cl | inactive | – |
| CCOc1cc(C(C)(C)C)ccc1C1COC(c2c(F)cccc2F)=N1 (stereo not given) | inactive | – |
| COCc1cnc(C2=NC(C)(C(C)C)C(=O)N2)c(C(=O)O)c1 (stereo not given) | inactive | – |
| Cc1cnc(C2=NC(C)(C(C)C)C(=O)N2)c(C(=O)O)c1 (stereo not given) | inactive | – |
| CCCCC(O)(Cn1cncn1)c1ccc(Cl)cc1Cl (stereo not given) | inactive | – |
| COC(=O)NS(=O)(=O)c1ccc(N)cc1 | inactive | – |
| CCNP(=S)(OC)O/C(C)=C/C(=O)OC(C)C (stereo not given) | inactive | – |
| CS(=O)(=O)c1cc(C(F)(F)F)ccc1C(=O)c1cnoc1C1CC1 | inactive | – |
| CSC(=O)c1c(C(F)F)nc(C(F)(F)F)c(C(=O)SC)c1CC(C)C | inactive | – |
| CC(C)Nc1nc(Cl)nc(NC(C)C)n1 | inactive | – |
| CCOP(=S)(OCC)Oc1nc(Cl)n(C(C)C)n1 | inactive | – |
| CCCN(CC)CC1COC2(CCC(C(C)(C)C)CC2)O1 (stereo not given) | inactive | – |
| COCC(=O)N(c1c(C)cccc1C)C(C)C(=O)OC (stereo not given) | inactive | – |
| N#Cc1c[nH]cc1-c1cccc2c1OC(F)(F)O2 | inactive | – |
| CC(C)N1C(=O)c2ccccc2NS1(=O)=O | inactive | – |
| COP(=O)(OC)O/C(C)=C/C(=O)N(C)C | inactive | – |
| CC1(C)CON(Cc2ccccc2Cl)C1=O | inactive | – |
| CCOP(=O)(OCC)Oc1nc(Cl)c(Cl)cc1Cl | inactive | – |
